Hits are enriched below; roughly 0.93% of the tested compounds scored in any of these assays.
NFkB transloc pot = enhancers of NFkB p65 translocation in HUVEC – imaging, IL-1B stimulus, high-content imaging, primary screen | HUVEC IL-1B NFkB p65 nuclear translocation imaging | activation, % at 2 µM | 94,000 compounds, 0.3% hits | AID 819, 2007;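 active = activation above 40%, about the mean plus 3 SD, also judged a hit on visual image review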;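 also: percent activation is computed from the nuclear over cytoplasmic p65 intensity ratio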
IL1B cytotox = cytotoxicity in IL-1B stimulated HUVEC, primary screen, cytotoxicity control for IL-1B NFkB translocation project, imaging, Hoechst nuclear count, IL-1B stimulus; HUVEC cell count loss; cell count reduction, % at 2 µM; 94,000 compounds, 0.41% hits; AID 845, 2007;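 active = cell count reduction more than 3 SD above the screen-wide mean, cut at about 70% in these data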
TNFa cytotox = cytotoxicity in TNFa-stimulated HUVEC, primary screen, cytotoxicity control for VCAM1 expression modulator project, imaging, Hoechst nuclei count; cell count reduction, % at 2 µM; 93,000 compounds, 0.17% hits; HUVEC TNFalpha-stimulated, Hoechst cell count;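 active = cell count reduction exceeding the screen mean by over 5 SD, scaled to untreated wells per plate, cut at about 78% in these data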;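 also: cells counted after 24 h of TNF alpha exposure following the 1 h pretreatment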
NFkB transloc inh = inhibitors of IL-1B driven NFkB p65 nuclear import, primary screen, imaging, HUVEC, IL-1B stimulus, high-content imaging; HUVEC IL-1B NFkB p65 nuclear translocation imaging; inhibition, % at 2 µM; 94,000 compounds, 0.43% hits; AID 796, 2007;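 active = inhibition above about 30% together with a positive call from visual inspection of the well image, limit read from the data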;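 also: nuclear over cytoplasmic p65 intensity ratio measured by imaging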
Phagocytosis inh = inhibitors of macrophage phagocytosis, primary screen, imaging, J774A.1 cells, IgG beads. J774A.1 macrophage IgG-bead phagocytosis. inhibition, % at 5 µM. 110,000 compounds, 0.07% hits. AID 1029, 2008;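 active = inhibition above the mean of the plate negative controls plus 5 SD, cut at about 13% in these data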;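 also: phagocytic index as fraction of beads internalized from green versus red external bead signal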
Hits are given with their value; i = inactive; nt = not tested or not shown; [ ] = dose if it differs, or a comment.

SMILES | NFkB transloc pot | IL1B cytotox | TNFa cytotox | NFkB transloc inh | Phagocytosis inh
Oc1ccc(-n2cnnn2)cc1 | i | 89 | i | i | i
C=C(C)CN=C1NN=C(c2cc(C)n(-c3ccc(C)cc3)c2C)CS1 | nt | nt | nt | nt | i
CCCn1c(NCc2ccccn2)nc2ccccc21 | i | 92 | i | 96 | nt
Cc1ccc(NC(=O)COC(=O)c2cc(Cl)ccc2[N+](=O)[O-])cc1 | nt | nt | nt | nt | 24[artifact]
Clc1ccc(-c2noc(COc3ccccc3)n2)cc1 | nt | nt | nt | nt | i
Cc1ccc(C)c(N2CCN(S(=O)(=O)c3ccc4c(c3)OCCO4)CC2)c1 | i | i | i | i | i
O=[N+]([O-])c1cc2c(c(CSc3nnnn3-c3ccc(O)cc3)c1)OCOC2 | nt | nt | nt | nt | i
CCn1c(SCC(=O)Nc2cccc(NC(=O)c3cccs3)c2)nnc1-c1ccncc1 | 42 | i | i | i | i
Cc1nc2ccccc2n1CCCOc1ccccc1 | i | i | 88 | i | nt
CC(=O)Nc1ccccc1-c1nc2ccc(C(=O)N3CCN(c4cccc(C)c4)C(C)C3)cc2[nH]c1=O (stereo not given) | i | i | i | i | i
CC(=O)Nc1ccccc1-c1nc2ccc(C(=O)N3CCN(c4ccccc4)CC3)cc2[nH]c1=O | i | i | i | 38 | i
CCc1cc2cc(C)cc(C)c2nc1SCC(=O)N1CCCC1 | i | 95 | i | i | nt
CCN(CC)CCN1C(=O)C(=O)/C(=C(/O)c2ccc(OC)cc2)C1c1ccco1 (stereo not given) | i | i | i | i | i
CSCCOC(=O)C1=C(C)Nc2ccc(C)cc2S1 | i | i | i | 58 | i
COc1ccccc1C(=O)Nc1nnc(-c2ccc3c(c2)CCCC3)o1 | i | i | i | 53 | i
O=C(O)C1CC=CCC1C(=O)Nc1ccc(N2CCN(Cc3ccccc3)CC2)cc1 (stereo not given) | nt | nt | nt | nt | i
COc1ccc(-c2[nH]ncc2C=O)cc1 | nt | nt | nt | nt | i
O=S(=O)(c1ccc2c(c1)OCCCO2)N1CCNCC1 | i | i | 84 | i | i
CCOC(=O)c1c(NC(=O)C2CCCO2)sc(C(=O)OC(C)(C)C)c1C (stereo not given) | i | i | i | 99 | i
O=C(Oc1csc(=S)n1C(=O)c1ccccc1)c1ccccc1 | i | i | 86 | i | i
O=C(COC(=O)c1cccc(NS(=O)(=O)/C=C/c2ccccc2)c1)Nc1ccccc1OC(F)F | nt | nt | nt | nt | i
CC(=O)c1sc(NC(=O)C(C)C)nc1C | i | i | i | 98 | i
CC(=O)c1c(C)[nH]c(C(=O)CSc2nnc(-c3ccc(Cl)cc3)n2CC2CCCO2)c1C (stereo not given) | i | i | i | i | i
O=C(/C=C/c1cccc(Cl)c1)NCCN1CCOCC1 | nt | nt | nt | nt | i
COc1cccc(C(=O)CN(C(=O)c2ccc(Cl)cc2Cl)N2C(=O)c3ccccc3C2=O)c1 | nt | nt | nt | nt | i
SMILES | NFkB transloc pot | IL1B cytotox | TNFa cytotox | NFkB transloc inh | Phagocytosis inh
CCCC(=O)N1CCc2cc(OC)c(OC)cc2C1c1cc2cc3c(cc2[nH]c1=O)OCO3 (stereo not given) | i | i | i | i | nt
CCN(CC)S(=O)(=O)c1ccc(Cl)c(C(=O)Nc2nncs2)c1 | i | i | i | i | i
O=C(CCNS(=O)(=O)c1cccs1)N1CCc2ccccc2C1 | i | i | i | 99 | nt
Cc1cc(NC(=O)c2nn3cccnc3c2Cl)no1 | i | i | i | i | nt
O=C(NC1CCCC1)C(c1ccccc1)N(C(=O)c1ccno1)c1ccccc1 (stereo not given) | i | 73 | i | 46 | nt
Cc1ccc(N(CN2CCCC2=O)C(=O)c2ccc(OC(C)C)cc2)cc1 | i | i | 79 | i | i
CCCn1c(=O)c(C(=O)NCc2ccccn2)c(O)c2ccccc21 | i | 85 | i | i | i
O=C(NCc1ccccc1)c1ccc(S(=O)(=O)C(F)F)cc1 | i | i | i | i | i
CCOc1cc(C2CC(=O)N3CN(C4CCCCC4)CSC3=C2C#N)ccc1O (stereo not given) | i | i | 82 | i | i
Clc1cccc(OCCn2cncn2)c1Cl | 45 | i | i | i | nt
COc1ccc([N+](=O)[O-])cc1COc1ccc2c(-c3ccccc3)cc(=O)oc2c1 | i | 70 | i | i | i
Cc1nc2ccccc2n1CSc1ccccc1 | nt | nt | nt | nt | i
O=C(c1cn(-c2ccccc2)nc1-c1ccncc1)N1CCCCC1 | i | 92 | nt | i | i
O=C(NCc1cccs1)C(=O)NCC1OCCCN1S(=O)(=O)c1ccccc1 (stereo not given) | nt | nt | nt | nt | i
CCc1ccc(Nc2ncccc2C#N)cc1 | 85 | i | i | i | nt
CCN(Cc1cc2cc(C)ccc2[nH]c1=O)C(=O)c1cccc(OC)c1 | i | i | 82 | i | i
Cc1ccc(N2CC(C(=O)Nc3ccc4c(c3)OCO4)CC2=O)cc1 (stereo not given) | i | i | 89 | i | i
Cc1nc(NC(=O)CSc2nnc(Cn3nnc4ccccc43)n2C)sc1C | nt | nt | nt | nt | i
COc1ccc2ccccc2c1C1CC(=O)N2CN(C3CCCCC3)CSC2=C1C#N (stereo not given) | i | i | i | i | i
On1onc2c3cc(-c4ccccc4)nc3ccc21 | i | i | i | i | i
CC1CN(Cc2ccccc2)c2ccccc2NC1=S (stereo not given) | nt | nt | nt | nt | i
COCc1cc(C)c2c(N)c(C#N)sc2n1 | i | i | i | 31 | i
c1ccc(-c2cc3c(ccc4nonc43)nn2)cc1 | 57 | i | i | i | i
Cc1ccc(/C=C/C(=O)Nc2ccccc2C(N)=O)cc1 | nt | nt | nt | nt | i
CNc1nc(SCC(=O)OC)nc(N2CCOCC2)n1 | nt | nt | nt | nt | 74[artifact]
SMILES | NFkB transloc pot | IL1B cytotox | TNFa cytotox | NFkB transloc inh | Phagocytosis inh
c1ccc2c(c1)CCN(c1nc(CN3CCOCC3)nc3sc4c(c13)CCCC4)C2 | nt | nt | nt | nt | i
O=C(NN=C1C2CC3CC(C2)CC1C3)c1cccc(S(=O)(=O)N2CCOCC2)c1 | nt | nt | nt | nt | i
CCOc1ccc(/C(O)=C2/C(=O)C(=O)N(c3nc(C)c(C)s3)C2c2ccco2)cc1 (stereo not given) | i | i | i | 46 | i
Cc1occc1C(=O)NC1CCCc2ccccc21 (stereo not given) | i | 80 | i | i | i
CCOC(=O)C1C(=O)Nc2nc(C)nn2C1c1ccccc1 (stereo not given) | 84 | i | i | i | i
O=C(NC1CCCC1)C(c1ccccc1)N(C(=O)c1ccno1)c1cccnc1 (stereo not given) | i | i | i | i | i
C(=N\N1CCOCC1)/c1cccs1 | nt | nt | nt | nt | i
Cc1ccc(S(=O)(=O)NCCN2CCOCC2)cc1 | i | i | i | 31 | nt
Cc1cc(OCC(=O)N(C)C)c2c(-c3ccccc3)cc(=O)oc2c1 | i | i | i | i | nt
N#CC1=C(SCc2ccccc2)NC2=C(C(=O)CCC2)C1c1ccc2c(c1)OCO2 (stereo not given) | i | i | i | i | i

Assay outcomes as filed in PubChem.
